In the supplement of paper PMC6992640:

test system: UCD52 (cells of a triple-negative basal-like breast cancer xenograft); assay: cell viability of combination (% of vehicle); higher = less cytotoxic; conditions: 1 µM; 72 h; partner dose: 10 nM
Experimental: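 PDX cells were treated for 72 h with each drug at 1 µM plus carfilzomib (10 nM; 100 nM for WHIM2). Luciferase viability is expressed as percent of vehicle.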

| SMILES | cell viability of combination |
| --- | --- |
| Cc1cc(C(C#N)c2ccc(Cl)cc2)c(Cl)cc1NC(=O)c1cc(I)cc(I)c1[O-].[Na+] (stereo not given) [Closantel Sodium] + CC(C)C[C@H](NC(=O)[C@H](CCc1ccccc1)NC(=O)CN1CCOCC1)C(=O)N[C@@H](Cc1ccccc1)C(=O)N[C@@H](CC(C)C)C(=O)[C@@]1(C)CO1 [Carfilzomib] | 65.9 |
| Cc1cc(C(C#N)c2ccc(Cl)cc2)c(Cl)cc1NC(=O)c1cc(I)cc(I)c1O (stereo not given) [Closantel] + CC(C)C[C@H](NC(=O)[C@H](CCc1ccccc1)NC(=O)CN1CCOCC1)C(=O)N[C@@H](Cc1ccccc1)C(=O)N[C@@H](CC(C)C)C(=O)[C@@]1(C)CO1 [Carfilzomib] | 65.7 |
| CCCCCCCCCCCCCCCC[n+]1ccccc1.[Cl-] [Cetylpyridinium Chloride] + CC(C)C[C@H](NC(=O)[C@H](CCc1ccccc1)NC(=O)CN1CCOCC1)C(=O)N[C@@H](Cc1ccccc1)C(=O)N[C@@H](CC(C)C)C(=O)[C@@]1(C)CO1 [Carfilzomib] | 48.1 |
| CCCCCCCCCCCCCCCC[N+](C)(C)C.[Br-] [Cetrimonium Bromide (CTAB)] + CC(C)C[C@H](NC(=O)[C@H](CCc1ccccc1)NC(=O)CN1CCOCC1)C(=O)N[C@@H](Cc1ccccc1)C(=O)N[C@@H](CC(C)C)C(=O)[C@@]1(C)CO1 [Carfilzomib] | 53.1 |
| CCCCCCCCCCCC[N+](C)(C)CCOc1ccccc1.[Br-] [Domiphen Bromide] + CC(C)C[C@H](NC(=O)[C@H](CCc1ccccc1)NC(=O)CN1CCOCC1)C(=O)N[C@@H](Cc1ccccc1)C(=O)N[C@@H](CC(C)C)C(=O)[C@@]1(C)CO1 [Carfilzomib] | 57.1 |
